About 2,000 (36%) of roughly 5,500 compounds were called active. Roughly 18% stayed inconclusive and do not appear here. Rule as the data show it: active = normalized growth mostly below about 0.91 (no sharp cut-off); inconclusive = no clear call, values can overlap the other calls; inactive = mostly above about 0.92. The list shows a part of the results.
Experiment: chemical genetic growth profiling, strain panel (AID 1159580);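 also: tested at 20 µM; growth read once vehicle control cultures reached saturation at 30 °C; 1 = growth at the plate median or of vehicle wells; lower values mean less growth of the strain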
Details: growth OD

Measured: normalized growth

COC(=O)C[C@H]1C(C)(C)C2(O)OC34CC2C(=O)[C@]1(C)C3CC[C@]1(C)C4=CC(=O)O[C@H]1c1ccoc1 (some centres not stated)
inactive: S. cerevisiae deletion strains, locus YJR043C, strain POL32, stronger effect = lower value 0.992 | S. cerevisiae deletion strains, locus YJR066W, strain TOR1, stronger effect = lower value 0.92 | S. cerevisiae deletion strains, locus YKL009W, strain mrt4, stronger effect = lower value 1.03 | S. cerevisiae deletion strains, locus YKL068W, stronger effect = lower value 1.01 | S. cerevisiae deletion strains, locus YKL085W, strain MDH1 (second series), stronger effect = lower value 1.02 | S. cerevisiae deletion strains, locus YKL085W, strain MDH1, stronger effect = lower value 1.02 | S. cerevisiae deletion strains, locus YKL160W, strain elf1, stronger effect = lower value 1.01 | S. cerevisiae deletion strains, locus YKL190W, strain CNB1, stronger effect = lower value 0.994 | S. cerevisiae deletion strains, locus YKR001C, strain vps1, stronger effect = lower value 1.01 | S. cerevisiae deletion strains, locus YKR026C, strain gcn3, stronger effect = lower value 0.991 | S. cerevisiae deletion strains, locus YKR091W, strain srl3, stronger effect = lower value 0.985 | S. cerevisiae deletion strains, locus YLL001W, strain dnm1, stronger effect = lower value 1.02 | S. cerevisiae deletion strains, locus YLL026W, stronger effect = lower value 0.998 | S. cerevisiae deletion strains, locus YLL041C, strain sdh2, stronger effect = lower value 0.979 | S. cerevisiae deletion strains, locus YLR027C, strain aat2, stronger effect = lower value 1 | S. cerevisiae deletion strains, locus YLR039C, strain RIC1, stronger effect = lower value 1.05 | S. cerevisiae deletion strains, locus YLR058C, strain SHM2, stronger effect = lower value 1 | S. cerevisiae deletion strains, locus YLR102C, strain apc9, stronger effect = lower value 1.01 | S. cerevisiae deletion strains, locus YLR113W, strain HOG1, stronger effect = lower value 1.01 | S. cerevisiae deletion strains, locus YLR221C, strain rsa3, stronger effect = lower value 0.991 | S. cerevisiae deletion strains, locus YLR258W, strain gsy2, stronger effect = lower value 0.989 | S. cerevisiae deletion strains, locus YLR262C, strain YPT6 (second series), stronger effect = lower value 1 | S. cerevisiae deletion strains, locus YLR262C, strain YPT6, stronger effect = lower value 1.08 | S. cerevisiae deletion strains, locus YLR268W, strain sec22, stronger effect = lower value 0.998 | S. cerevisiae deletion strains, locus YLR320W, strain mms22, stronger effect = lower value 0.989 | S. cerevisiae deletion strains, locus YLR342W, strain FKS1, stronger effect = lower value 0.977 | S. cerevisiae deletion strains, locus YLR357W, strain rsc2, stronger effect = lower value 0.999 | S. cerevisiae deletion strains, locus YLR370C, strain arc18, stronger effect = lower value 0.967 | S. cerevisiae deletion strains, locus YLR371W, strain rom2, stronger effect = lower value 0.998 | S. cerevisiae deletion strains, locus YLR384C, strain iki3, stronger effect = lower value 0.975 | S. cerevisiae deletion strains, locus YLR418C, strain cdc73, stronger effect = lower value 1.03 | S. cerevisiae deletion strains, locus YML016C, strain PPZ1, stronger effect = lower value 1 | S. cerevisiae deletion strains, locus YML032C, strain rad52, stronger effect = lower value 1.01 | S. cerevisiae deletion strains, locus YML120C, strain ndi1, stronger effect = lower value 0.981 | S. cerevisiae deletion strains, locus YML124C, strain tub3, stronger effect = lower value 1.01 | S. cerevisiae deletion strains, locus YMR058W, strain fet3, stronger effect = lower value 0.999 | S. cerevisiae deletion strains, locus YMR078C, strain ctf18, stronger effect = lower value 1.01 | S. cerevisiae deletion strains, locus YMR125W, strain sto1, stronger effect = lower value 0.982 | S. cerevisiae deletion strains, locus YMR129W, stronger effect = lower value 0.994 | S. cerevisiae deletion strains, locus YMR205C, strain PFK2, stronger effect = lower value 1.01 | S. cerevisiae deletion strains, locus YMR223W, strain ubp8, stronger effect = lower value 1.01 | S. cerevisiae deletion strains, locus YMR231W, strain pep5, stronger effect = lower value 0.957 | S. cerevisiae deletion strains, locus YMR307W, strain GAS1, stronger effect = lower value 0.93 | S. cerevisiae deletion strains, locus YNL067W, strain RPL9B, stronger effect = lower value 1 | S. cerevisiae deletion strains, locus YNL071W, strain lat1, stronger effect = lower value 0.989 | S. cerevisiae deletion strains, locus YNL153C, strain GIM3, stronger effect = lower value 1.01 | S. cerevisiae deletion strains, locus YNL183C, strain NPR1, stronger effect = lower value 0.931 | S. cerevisiae deletion strains, locus YNL209W, strain ssb2, stronger effect = lower value 0.984 | S. cerevisiae deletion strains, locus YNL233W, strain BNI4, stronger effect = lower value 0.985 | S. cerevisiae deletion strains, locus YNL248C, strain rpa49, stronger effect = lower value 1 | S. cerevisiae deletion strains, locus YNL250W, strain rad50, stronger effect = lower value 1.01 | S. cerevisiae deletion strains, locus YNL271C, strain bni1, stronger effect = lower value 1.01 | S. cerevisiae deletion strains, locus YNL298W, strain CLA4, stronger effect = lower value 1 | S. cerevisiae deletion strains, locus YNL307C, strain MCK1, stronger effect = lower value 1 | S. cerevisiae deletion strains, locus YNL322C, strain KRE1 (second series), stronger effect = lower value 0.981 | S. cerevisiae deletion strains, locus YNR049C, strain mso1, stronger effect = lower value 0.988 | S. cerevisiae deletion strains, locus YNR052C, strain pop2, stronger effect = lower value 1.01 | S. cerevisiae deletion strains, locus YOL006C, strain TOP1, stronger effect = lower value 1.01 | S. cerevisiae deletion strains, locus YOL012C, strain htz1 0.65 | S. cerevisiae deletion strains, locus YOL147C, strain pex11, stronger effect = lower value 1.01 | S. cerevisiae deletion strains, locus YOR001W, strain rrp6, stronger effect = lower value 0.953 | S. cerevisiae deletion strains, locus YOR061W, strain CKA2, stronger effect = lower value 1.01 | S. cerevisiae deletion strains, locus YOR069W, strain VPS5, stronger effect = lower value 0.997 | S. cerevisiae deletion strains, locus YOR070C, strain gyp1, stronger effect = lower value 0.992 | S. cerevisiae deletion strains, locus YOR080W, strain dia2, stronger effect = lower value 0.988 | S. cerevisiae deletion strains, locus YOR083W, strain WHI5, stronger effect = lower value 1.02 | S. cerevisiae deletion strains, locus YOR106W, strain vam3, stronger effect = lower value 1.03 | S. cerevisiae deletion strains, locus YOR136W, strain idh2, stronger effect = lower value 1.01 | S. cerevisiae deletion strains, locus YOR144C, strain elg1, stronger effect = lower value 1.02 | S. cerevisiae deletion strains, locus YOR184W, strain ser1, stronger effect = lower value 0.996 | S. cerevisiae deletion strains, locus YOR231W, strain MKK1, stronger effect = lower value 1.01 | S. cerevisiae deletion strains, locus YOR265W, strain rbl2, stronger effect = lower value 0.984 | S. cerevisiae deletion strains, locus YOR270C, strain vph1, stronger effect = lower value 0.98 | S. cerevisiae deletion strains, locus YOR290C, strain snf2, stronger effect = lower value 0.97 | S. cerevisiae deletion strains, locus YOR316C, strain cot1, stronger effect = lower value 1.02 | S. cerevisiae deletion strains, locus YPL051W, strain arl3, stronger effect = lower value 1.01 | S. cerevisiae deletion strains, locus YPL078C, strain atp4, stronger effect = lower value 1.01 | S. cerevisiae deletion strains, locus YPL106C, strain sse1, stronger effect = lower value 0.969 | S. cerevisiae deletion strains, locus YPL240C, strain hsp82, stronger effect = lower value 0.988 | S. cerevisiae deletion strains, locus YPL241C, strain CIN2, stronger effect = lower value 1 | S. cerevisiae deletion strains, locus YPL256C, strain CLN2, stronger effect = lower value 0.942 | S. cerevisiae deletion strains, locus YPR119W, strain clb2, stronger effect = lower value 1.01 | S. cerevisiae deletion strains, locus YPR141C, strain kar3, stronger effect = lower value 1.01 | S. cerevisiae deletion strains, locus YPR163C, strain tif3, stronger effect = lower value 1.01 | S. cerevisiae deletion strains, locus YPR167C, strain met16, stronger effect = lower value 1.01 | S. cerevisiae deletion strains, strain wtn01, stronger effect = lower value 1 | S. cerevisiae strains, strain wild type, stronger effect = lower value 0.996
